The text below walks through data of ChEMBL document CHEMBL4513216, “Probing the Open Global Health Chemical Diversity Library for Multistage-Active Starting Points for Next-Generation Antimalarials” (ACS Infect Dis, 2020).

The whole screen tested about 68,000 compounds, of which about 2,700 (4%) showed an effect of 50% or more. Shown is part of a subset that was picked to be rich in strong results.

For this assay, the system named is Plasmodium berghei. As to the kind of experiment: Screen against P. berghei liver stage (PbLuc), transformed with Luciferase, at 2uM. Type of assay: functional, HepG2. The conditions noted are these: tested at 2 uM.
`Cc1cc(C)c(N(CC(O)CNCc2ccccc2)S(C)(=O)=O)c(C)c1` (stereo not drawn): the INHIBITION was determined as 25.73%. Regarding `CN(CCNC(=O)N1CCN(Cc2ccon2)CC1)c1ccccc1`, the INHIBITION is on record as -5.97%.

Turning to `Cc1cc(CN2CCN(C(=O)NCc3ccco3)CC2)no1`, the INHIBITION was -24.5%. With `CC(C)C(=O)NCCNC(=O)C(C)OCC(F)(F)F` (stereo not drawn), the INHIBITION stood at 57.76%. The figure for `CCN(CC)CCNC(=O)C(C)OCC(F)(F)F` (stereo not drawn) is -55.73%; for `CC(OCC(F)(F)F)C(=O)NCCN(C)C` (stereo not drawn) it is -6.73%; for `O=C(c1ccc(=O)[nH]n1)N1CCc2ccccc21` it is 54.52%. Turning to `CC(C)(C)c1ccc2c(c1)CCN2C(=O)c1ccc(=O)[nH]n1`, the INHIBITION is recorded as -6.69%.

In the case of `O=C(c1c[nH]c(=O)[nH]1)N1CCc2ccccc21`, the INHIBITION is given as -63.68%. With `CC(C)NC(=O)NC(C)c1nc(-c2ccccc2)cs1` (stereo not drawn), the INHIBITION came to -22.08%. In the case of `Cc1noc(COCC(=O)N2CCCC(c3nccs3)C2)n1` (stereo not drawn) it was -7.96%; in that of `O=C(NC1CCN(c2ccccc2OC(F)F)C1)c1c[nH]nn1` (stereo not drawn), 31.3%. The figure for `Cc1cccc(CN2CCC3(CCC(C(=O)N(C)C)O3)CC2)n1` (stereo not drawn) is 58.4%; for `Cc1ccc(CN2CCCn3nnc(COCCN(C)C)c3C2)s1` it is 23.14%. Consider `Cc1nc2cc(O)nn2c(C)c1CCC(=O)NCCCC(C)C`, for which the INHIBITION is 37.68%. Consider `Cc1cc(CN2CCN(C(=O)NCc3ccc(C)s3)CC2)on1`, for which the INHIBITION is given as 6.63%. The figure for `CCN(Cc1nccn1C)C(=O)c1ccc(NCc2ccccc2)nc1` is 8.89%; for `CC(NC(=O)N1CCC[C@H]1CO)c1noc(-c2ccccc2)n1` (stereo partly drawn) it is 5.28%; for `Cc1cnc(N2CCc3ncnc(N4CCN(C)CC4)c3CC2)nc1` it is 17.57%. In the case of `O=C(c1ccnnc1)N1CCN2C[C@H](OCc3ccccn3)C[C@H]2C1` it was 26.94%; in that of `Fc1ccc(CN2CCCC(c3cc4ncccc4[nH]3)C2)cc1` (stereo not drawn), -6.41%; in that of `O=C(NCCc1nnc2n1CCCCC2)N1CCC2(CCOC2)C1` (stereo not drawn), 69.67%. As to `Cn1ncc(C(=O)OCC2CC(=O)N(c3ccccc3)C2)c1C(F)F` (stereo not drawn), the INHIBITION was 26.62%. In the case of `Cc1cc(C(=O)N2CCCC2)ccc1NCc1nc(CC(C)C)no1` it was 58.05%; in that of `CN(C)C(=O)CCS(=O)(=O)Cc1cc(Cl)c2c(c1)OCO2`, 66.2%. The figure for `Cc1cc(C)c(CNC(=O)CC2CCCO2)c(=O)[nH]1` (stereo not drawn) is -36.34%; for `Cc1c(Cl)c(CN2CCCC2Cn2cncn2)nc2ccccc12` (stereo not drawn) it is -8.32%; for `CN(Cc1nc2ccccc2[nH]1)C(=O)CN(C)c1ccc(Cl)cn1` it is 60.71%. With `Cc1nnsc1C(=O)NCc1cccnc1N(C)C`, the INHIBITION turned out to be 6.17%. With `Cc1ccc(C(CNCc2cccn2C)N2CCOCC2)s1` (stereo not drawn), the INHIBITION is -24.42%.

For `CCSCc1ccnc(NC(=O)C2CCOC2)c1` (stereo not drawn), the INHIBITION is 51.27%. `COc1ccccc1C1(CNC(=O)NCc2noc(C)n2)CC1`: the INHIBITION was determined as 15.28%.

Take `c1ncn(CC2CCCCN2Cc2noc(C3CC3)n2)n1` (stereo not drawn): the INHIBITION is 62.13%. In the case of `Cc1ccc(CN2CCC(NC(=O)c3scnc3C)CC2)cc1` it was -21.72%; in that of `CC(C)N1CCOC(Cc2nn3c(Cc4ccccc4)nnc3s2)C1` (stereo not drawn), 20.29%; in that of `COCCN(Cc1ccc(C)o1)C(=O)Nc1ncc(C)s1`, 62.51%. For the compound `CC(C)n1ccnc1CN1CCCN(C(=O)c2cscn2)CC1`, the INHIBITION was -28.58%. As to `O=C(Cc1ccc2c(c1)OCCO2)NC1CC1`, the INHIBITION is on record as 23.31%. In the case of `O=C(c1cc(-n2cnnn2)ccc1Cl)N1CCN(c2ccccc2)CC1` it was 8.92%; in that of `Cc1nc(C2CCCN(C(=O)CCCn3cccn3)C2)sc1C` (stereo not drawn), 15.67%. In the case of `Cn1c(CN2CCCC2c2noc(C3CC3)n2)cc(=O)n(C)c1=O` (stereo not drawn) it was 12.91%. Regarding `O=C(c1n[nH]c(=O)c2ccccc12)N1CCC(O)(CN2CCOCC2)C1` (stereo not drawn), the INHIBITION is given as -28.4%. The figure for `OC(CN1CC(n2cccn2)C1)c1ccc2c(c1)OCCO2` (stereo not drawn) is -28.22%; for `CCNC(=O)NC1CCN(c2ccc(S(=O)(=O)CC)cc2)CC1` it is -6.38%; for `COC(=O)c1c(C(F)(F)F)cnc(OC)c1Cl` it is 53.54%. In the case of `Cc1ccc(CN2CC[C@H](O)[C@@H](n3ccc(=O)[nH]c3=O)CC2)cc1` it was 29.89%. With `CCN(Cc1cccc(-c2ccncc2)c1)S(C)(=O)=O`, the INHIBITION was found to be 63.1%. In the case of `O=C(c1ccccn1)N1CCCC(c2nccn2CC2CCC2)C1` (stereo not drawn), the INHIBITION is 14.41%. The figure for `Cn1nnc2cc(C(=O)NS(=O)(=O)c3ccc(F)cc3)ccc21` is 28.72%. The figure for `CC(C)n1nc(O)c2c1NC(=O)CSC2c1cnn(C)c1` (stereo not drawn) is 6.9%.

Regarding `CCCc1nc(CN2CCOC(Cn3cncn3)C2)cs1` (stereo not drawn), the INHIBITION came out at 53.98%. The figure for `COc1ccnc(N2CCN(CC(O)CN3CCOCC3)CC2)n1` (stereo not drawn) is 58.05%; for `CN(Cc1nc(C2CC2)no1)C(=O)c1cccc(CC2CCNCC2)c1` it is -11.41%; for `Cc1nc(CC(C)C)sc1C(=O)N1CCC1` it is 11.18%. The figure for `CC(C)c1n[nH]c(C(=O)Nc2cc[nH]n2)c1Br` is 11.18%; for `Cc1ccc(NC2CCN(C(=O)c3sccc3C3CC3)CC2)nn1` it is 3.38%; for `Cc1occc1C(=O)N1CCC2(CCN(Cc3nccs3)CC2)C1` it is -114.33%. For `CNc1nc(CNC(=O)Nc2cccc(Cl)c2OC)cs1`, the INHIBITION was -4.43%.
